Source: PubChem BioAssay AID1159580 (chemical genetic matrix, 2015)
Several values for one entry are separate records, joined by “and”; a condition that tells them apart may be missing. Identical values can stand only once. In all, about 5,500 compounds went through this assay and about 2,000 (36%) were called active. Not shown: some 18% with an inconclusive outcome. Rule as the data show it: active = normalized growth mostly below about 0.91 (no sharp cut-off); inconclusive = no clear call, values can overlap the other calls; inactive = mostly above about 0.92. The list shows a part of the results.

Experiment: chemical genetic growth profiling, strain panel (AID 1159580);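 also: tested at 20 µM; growth read once vehicle control cultures reached saturation at 30 °C; 1 = growth at the plate median or of vehicle wells; lower values mean less growth of the strain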
Conditions: S. cerevisiae deletion strains, growth OD

Measured: normalized growth

O=C(O)C(O)C(O)C(=O)O (configuration not stated)
inactive: locus YAL013W, strain DEP1, hits give low values 0.974 | locus YAL021C, strain ccr4, hits give low values 1 | locus YAL026C, strain drs2, hits give low values 0.999 | locus YAL030W, strain snc1, hits give low values 1 | locus YBL061C, strain skt5, hits give low values 0.989 | locus YBR009C, strain hhf1, hits give low values 0.99 | locus YBR021W, strain FUR4, hits give low values 1.02 | locus YBR023C, strain chs3, hits give low values 0.989 | locus YBR171W, strain sec66, hits give low values 0.986 | locus YBR229C, strain ROT2, hits give low values 0.952 | locus YBR231C, strain swc5, hits give low values 0.996 | locus YBR279W, strain paf1, hits give low values 0.985 | locus YCL011C, strain gbp2, hits give low values 0.988 | locus YCL016C, strain dcc1, hits give low values 0.994 | locus YCL029C, strain bik1, hits give low values 0.985 | locus YCL061C, strain MRC1, hits give low values 0.997 | locus YCL069W, strain vba3, hits give low values 0.982 | locus YCR088W, strain abp1, hits give low values 0.992 | locus YDL005C, strain med2, hits give low values 0.984 | locus YDL035C, strain GPR1, hits give low values 0.996 | locus YDL040C, strain nat1, hits give low values 1.01 | locus YDL074C, strain BRE1, hits give low values 0.976 | locus YDL101C, strain DUN1, hits give low values 0.958 | locus YDL134C, strain PPH21, hits give low values 0.986 | locus YDL185W, strain tfp1, hits give low values 0.966 | locus YDL192W, strain arf1, hits give low values 0.985 | locus YDR001C, strain nth1, hits give low values 0.996 | locus YDR069C, strain doa4, hits give low values 0.99 | locus YDR101C, strain arx1, hits give low values 0.994 | locus YDR137W, strain rgp1, hits give low values 0.984 | locus YDR150W, strain NUM1, hits give low values 0.979 | locus YDR159W, strain sac3, hits give low values 0.975 | locus YDR162C, strain NBP2, hits give low values 0.95 | locus YDR195W, strain ref2 0.978 | locus YDR297W, strain sur2, hits give low values 0.99 | locus YDR318W, strain mcm21, hits give low values 0.999 | locus YDR334W, strain swr1, hits give low values 0.992 | locus YDR335W, strain msn5, hits give low values 0.992 | locus YDR388W, hits give low values 0.99 | locus YDR392W, strain spt3, hits give low values 1 | locus YDR502C, strain sam2, hits give low values 0.991 | locus YEL003W, strain gim4, hits give low values 0.998 | locus YEL037C, strain rad23, hits give low values 1 | locus YEL061C, strain CIN8 (second series), hits give low values 1 | locus YEL061C, strain CIN8, hits give low values 0.984 | locus YER015W, strain faa2, hits give low values 0.992 | locus YER016W, strain bim1, hits give low values 1 | locus YER110C, hits give low values 0.982 | locus YER111C, strain swi4, hits give low values 0.988 | locus YER155C, strain BEM2 (second series), hits give low values 0.991 | locus YER155C, strain BEM2, hits give low values 0.992 | locus YER167W, strain BCK2, hits give low values 0.989 | locus YFR010W, strain ubp6, hits give low values 1 | locus YGL078C, strain dbp3, hits give low values 0.99 | locus YGL086W, strain mad1, hits give low values 1 | locus YGL167C, strain pmr1, hits give low values 1.02 | locus YGL173C, strain kem1, hits give low values 0.974 | locus YGL227W, strain vid30, hits give low values 0.997 | locus YGL240W, strain doc1, hits give low values 0.991 | locus YGL248W, strain PDE1, hits give low values 0.98 | locus YGL253W, strain hxk2, hits give low values 0.994 | locus YGR078C, strain PAC10, hits give low values 0.99 | locus YGR135W, strain pre9, hits give low values 0.978 | locus YGR229C, strain SMI1, hits give low values 0.995 | locus YGR252W, strain gcn5, hits give low values 1.03 | locus YHR013C, strain ard1, hits give low values 0.987 | locus YHR027C, strain rpn1, hits give low values 0.987 | locus YHR030C, strain SLT2, hits give low values 0.997 and 0.963 | locus YHR079C, strain IRE1 (second series), hits give low values 0.996 | locus YHR079C, strain IRE1, hits give low values 0.976 | locus YHR094C, strain hxt1, hits give low values 0.987 | locus YHR129C, strain ARP1, hits give low values 0.993 | locus YHR142W, strain chs7, hits give low values 0.983 | locus YHR200W, strain rpn10, hits give low values 0.99 | locus YIL066C, strain RNR3, hits give low values 0.996 | locus YIL073C, strain SPO22, hits give low values 1.01 | locus YIL125W, strain kgd1, hits give low values 0.995 | locus YIR030C, strain dcg1, hits give low values 0.989 | locus YJL092W, strain hpr5, hits give low values 1 | locus YJL095W, strain BCK1 (second series), hits give low values 1 | locus YJL095W, strain BCK1, hits give low values 1 and 0.963 | locus YJL115W, strain asf1, hits give low values 0.997 | locus YJL129C, strain trk1, hits give low values 0.98 | locus YJL134W, strain LCB3, hits give low values 0.982 | locus YJL154C, strain vps35, hits give low values 0.988 | locus YJL164C, strain tpk1, hits give low values 1.01 | locus YJL166W, strain qcr8, hits give low values 0.989 | locus YJL168C, strain set2, hits give low values 0.996 | locus YJL187C, strain SWE1 (second series), hits give low values 0.98 | locus YJL187C, strain SWE1, hits give low values 1 | locus YJR043C, strain POL32, hits give low values 1.03 | locus YJR066W, strain TOR1, hits give low values 0.943
